Screens (PubChem)
NIH3T3 tox: Cytotoxic Profiling in NIH 3T3 Cell Line of Diverse Libraries Using Quantitative High-Throughput Screening | NIH 3T3 viability, CellTiter-Glo ATP luminescence, 48-72 h | Potency, µM (top dose mostly 96.7 µM), hits mostly inhibitors | actives 4.3% (n = 94,000) | AID 1345082, 2018; further: nearly all actives have a fitted effect of over 55% in size
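First NIH 3T3 cells are plated at 400 cells/well; next compound is pinned in; then plates incubate 48 or 72 hr at 37 °C; finally CellTiter-Glo is added and luminescence read after 10 min.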
IP6K1 inh: Primary qHTS assay for small molecule inhibitors of Inositol hexaphosphate kinase 1 (IP6K1); Inositol hexakisphosphate kinase 1 (Homo sapiens), Q92551; IP6K1 kinase, ADP-Glo luminescence, 2 h; hits give low values; activity change, % (series mostly up to about 58 µM); actives 0.81% (n = 140,000); in the data active means activity change below about -25%
Target sequence (Q92551 whole entry, looked up): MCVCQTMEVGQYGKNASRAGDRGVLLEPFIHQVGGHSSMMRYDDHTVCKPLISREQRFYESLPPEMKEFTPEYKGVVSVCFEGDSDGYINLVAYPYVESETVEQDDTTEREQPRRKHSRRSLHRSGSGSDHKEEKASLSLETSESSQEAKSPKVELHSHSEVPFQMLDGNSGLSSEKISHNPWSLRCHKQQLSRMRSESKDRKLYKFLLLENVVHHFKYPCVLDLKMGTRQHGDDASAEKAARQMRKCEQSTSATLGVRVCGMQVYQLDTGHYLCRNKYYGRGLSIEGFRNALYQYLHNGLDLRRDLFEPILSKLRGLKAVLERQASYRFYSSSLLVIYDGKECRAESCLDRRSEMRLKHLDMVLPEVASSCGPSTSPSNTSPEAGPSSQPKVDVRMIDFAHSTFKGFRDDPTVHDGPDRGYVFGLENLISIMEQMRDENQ
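ADP-Glo luminescence measures ADP made by human IP6K1 during a 2 h RT reaction with ATP/IP6 (mix at 1.3 mM/130 uM); top library doses 57.5 and 19.1 uM final.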
SNCA viab count: GF-AFC viability counterscreen for inhibitors of alpha-synuclein gene (SNCA) expression. actives 0.12% (n = 150,000). AID 1671193, 2021. Potency, µM (top dose mostly 57.1 µM), most hits filed as cytotoxic. HEK-293-SNCA-luc viability, GF-AFC fluorescence, 24 h; further: nearly all actives have a fitted effect of over 30% in size
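HEK-293-SNCA-luc cells (1500/well) plated 24 h, then exposed 24 h to a dilution series; GF-AFC added 30 min at 37C, fluorescence 405/540 nm; normalised to medium-only and DMSO wells, Hill fit.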
HEK cytotox: Cytotoxic Profiling in HEK 293 Cell Line of Diverse Libraries Using Quantitative High-Throughput Screening; actives 6.6% (n = 94,000); Potency, µM (series often up to 115 µM), most hits filed as inhibitors; HEK 293 viability, ATP luminescence (CellTiter-Glo), 48-72 h; further: nearly all actives have a fitted effect of over 60% in size
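Cells seeded first (HEK 293, 250 cells/well), then compound added by pintool. Incubation ran 48 or 72 hr at 37 degree Celsius. CellTiter-Glo was added and luminescence imaged after 10 min at room temperature.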
SNCA expr inhib: Primary qHTS assay for inhibitors of alpha-synuclein gene (SNCA) expression; HEK-293 SNCA-luciferase knock-in, luminescence, 24 h; Potency, µM (titrated, usually from 57.2 µM), most hits filed as inhibitors; actives 0.17% (n = 140,000); AID 1671194, 2021; further: nearly all actives have a fitted effect of over 45% in size
Luciferase inh: Firefly luciferase inhibition profiling of diverse chemical library using quantitative high-throughput screening. Luciferin 4-monooxygenase (Photinus pyralis), P08659. purified P. pyralis luciferase, luminescence, biochemical. Potency, µM (doses to about 115 µM), most hits filed as inhibitors. actives 2.5% (n = 76,000); further: nearly all actives have a fitted effect of over 65% in size
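Purified P. pyralis luciferase (10nM final) in 50mM Tris acetate pH 7.5, 10mM Mg acetate, 0.01% Tween-20, 0.05% BSA with 10uM D-luciferin and 10uM ATP. Compounds titrated qHTS. Luminescence imaged on CCD.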
IP6K1 inh cnf: Confirmatory qHTS assay for small molecule inhibitors of Inositol hexaphosphate kinase 1 (IP6K1); actives 13% (n = 1,200); recombinant IP6K1 kinase, ADP-Glo luminescence, 2 h; AID 1645852, 2021; Potency, µM (top dose mostly 49 µM), hits mostly inhibitors; shares compounds with IP6K1 inh; further: nearly all actives have a fitted effect of over 65% in size
Each line names hits and unclear results; the compound was inactive in the other large screens (follow-up assays come after a bar, where shown). Most compounds without a hit are left out; they make up all but 7.3% or so of the library. Unless noted, the call rests on the fitted dose curve; in most records, active means well fitted curve in the direction sought with a large enough effect; inconclusive means small, poorly fitted or top-dose-only effect, or another doubt; inactive means no such curve, though single readings can be large; an effect the other way counts as inactive or inconclusive.

NC(=O)[C@@H](Cc1ccccc1)NC(=O)[C@@H]1C[C@@H](NS(=O)(=O)c2cccs2)CCN1C(=O)COCC(=O)O	none
CCn1cc(S(=O)(=O)N2CC(N(Cc3cccnc3)CC(C)C)C2)cn1	none
NC(=O)Cc1c[nH]c2ncc(-c3ccc(Oc4ccccc4)cc3)cc12	NIH3T3 tox 22µM, IP6K1 inh -42, HEK cytotox 35µM | IP6K1 inh cnf inconclusive
C=C1CCC2C(C)(C)C(O)CCC2(C)C1CCC(C)CCO (centres undefined)	IP6K1 inh -30 (no result: NIH3T3 tox, HEK cytotox, SNCA expr inhib, Luciferase inh) | IP6K1 inh cnf inconclusive
Cc1nn(-c2ccccc2)c2c1C(C(C)C)N(C1CCCN(C(=O)c3ccccc3)C1)C2=O (centres undefined)	NIH3T3 tox inconclusive, HEK cytotox inconclusive (no result: SNCA viab count, SNCA expr inhib, Luciferase inh)
CC(C)CC(NC(=O)C1=NNC(=O)CC1)c1nnc2n1CCNCC2 (centres undefined)	IP6K1 inh -40 | IP6K1 inh cnf inactive
Cc1ccc(CNC(=O)Cc2c(C)c3c(cc(C)c4c(C)coc43)oc2=O)cc1	IP6K1 inh -26 (no result: NIH3T3 tox, HEK cytotox, Luciferase inh) | IP6K1 inh cnf inactive
COc1ccc(C(=O)Nc2ccc(NC(=O)c3cccs3)cc2)cc1OC	IP6K1 inh -56, SNCA viab count inconclusive (no result: NIH3T3 tox, HEK cytotox, Luciferase inh) | IP6K1 inh cnf inactive
COC[C@]1(O)CCN(C(=O)C2CCN(CC(N)=O)CC2)CC1(C)C	SNCA expr inhib inconclusive
COc1ccc(CC(=O)N2CCC(Oc3ncccc3C(=O)N3CCCCC3)C2)cc1 (centres undefined)	none
O=C(Nc1cccc(-c2nc3ccccc3[nH]2)c1)c1c(F)cccc1F	none (no result: NIH3T3 tox, HEK cytotox, Luciferase inh)
COc1ccc(NC(=O)c2c(NCc3ccc(N(C)C)cc3)sc3c2CCC3)cc1	IP6K1 inh -27 (no result: NIH3T3 tox, HEK cytotox, Luciferase inh) | IP6K1 inh cnf inactive
COc1ccc2[nH]c3c(c2c1)CCNC31CCN(C(=O)Cc2cccnc2)CC1	none
COc1ccc(OC)c(CN2CCNc3cc(-c4ccnc(C)c4)ncc3C2)c1	NIH3T3 tox inconclusive, IP6K1 inh -27, HEK cytotox 100µM, Luciferase inh inconclusive | IP6K1 inh cnf inactive
Cc1nn(-c2ccccc2)c2c1C(C(C)C)N(C1CCN(C(=O)N(C)C)C1)C2=O (centres undefined)	NIH3T3 tox inconclusive, HEK cytotox inconclusive (no result: SNCA viab count, SNCA expr inhib, Luciferase inh)
COc1cccc(CN2CCCC3(CCN(Cc4ccccc4)C3)C2=O)c1OC (centres undefined)	NIH3T3 tox inconclusive, HEK cytotox inconclusive
O=C(NCCc1ccccn1)c1c[nH]c2ncccc12	Luciferase inh inconclusive
COCCCn1c(=O)c(C(=O)NCCc2ccc(F)cc2)nc2cccnc21	none (no result: Luciferase inh)
Cc1cccc(N2CCN(S(=O)(=O)c3csc(C(N)=O)c3)CC2)c1C	IP6K1 inh -42 (no result: NIH3T3 tox, HEK cytotox, Luciferase inh) | IP6K1 inh cnf 7.3µM
Cc1cccc(Cc2c(C)nc3c(-c4ccccc4)c(C)[nH]n3c2=O)c1	IP6K1 inh -34 (no result: NIH3T3 tox, HEK cytotox, Luciferase inh) | IP6K1 inh cnf inconclusive
CCOc1ccc(-c2cnc(NCc3ccc(OC)cc3OC)n2C)cc1	IP6K1 inh -25 (no result: NIH3T3 tox, HEK cytotox, Luciferase inh) | IP6K1 inh cnf inactive
Cc1nc2ncccn2c1C(=O)N1CCNCC(C(=O)O)C1 (centres undefined)	none
Cc1cc(Nc2nc(-c3ccccc3)nc3ccccc23)n[nH]1	IP6K1 inh -26 (no result: NIH3T3 tox, HEK cytotox, SNCA expr inhib, Luciferase inh) | IP6K1 inh cnf inconclusive
COc1ccccc1-c1ccc(C(=O)N2CCC(C(=O)NCC(F)F)CC2)cc1	HEK cytotox inconclusive (no result: Luciferase inh)
O=C(c1ccncc1)N1CCC(Oc2cccc(F)c2)C1 (centres undefined)	none
